# Experimental data from PubChem BioAssay (NCI).
# Several values for one entry are separate records, joined by “and”; a condition that tells them apart may be missing. Equal values may be shown once. Compounds without any hit were thinned out: in the full panel of roughly 83,000, 20% have a hit.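 Values shown are percent growth following 48 h exposure of cells in 96-well plates to a single concentration of compound; below 10 was considered active.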 Activity calls are given as the source filed them.
# Experiments:
# Test in all cases: NCI-60 one-dose screen, 48 h (100 = growth as untreated, 0 = no growth, -100 = all killed)
# Settings in all cases: 10 µM unless noted
# HCT-15 colon = system: HCT-15 colon
# HT29 colon = system: HT29 colon
# SNB-75 CNS = system: SNB-75 CNS
# SNB-19 CNS = system: SNB-19 CNS
# U251 CNS = system: U251 CNS
# PC-3 prostate = system: PC-3 prostate
# SK-MEL-5 melanoma = system: SK-MEL-5 melanoma
# UACC-62 melanoma = system: UACC-62 melanoma
# LOX IMVI melanoma = system: LOX IMVI melanoma
# SK-MEL-28 melanoma = system: SK-MEL-28 melanoma
# SK-MEL-2 melanoma = system: SK-MEL-2 melanoma
# EKVX NSCLC = system: EKVX NSCLC
# SN12C renal = system: SN12C renal
# UO-31 renal = system: UO-31 renal
# TK-10 renal = system: TK-10 renal
# ACHN renal = system: ACHN renal
# CAKI-1 renal = system: CAKI-1 renal
# CCRF-CEM leukemia = system: CCRF-CEM leukemia
# A498 renal = system: A498 renal
# MOLT-4 leukemia = system: MOLT-4 leukemia
SMILES,growth (HCT-15 colon),growth (HT29 colon),growth (SNB-75 CNS),growth (SNB-19 CNS),growth (U251 CNS),growth (PC-3 prostate),growth (SK-MEL-5 melanoma),growth (UACC-62 melanoma),growth (LOX IMVI melanoma),growth (SK-MEL-28 melanoma),growth (SK-MEL-2 melanoma),growth (EKVX NSCLC),growth (SN12C renal),growth (UO-31 renal),growth (TK-10 renal),growth (ACHN renal),growth (CAKI-1 renal),growth (CCRF-CEM leukemia),growth (A498 renal),growth (MOLT-4 leukemia)
COc1ccc2ccccc2c1/C=N/N1CCCCC1,99.4% (inactive),101% (inactive),87.6% (inactive),88.1% (inactive),97.8% (inactive),95.9% (inactive),98.3% (inactive),89.1% (inactive),93% (inactive),96.5% (inactive),102% (inactive),93.6% (inactive),96.9% (inactive),88.9% (inactive),105% (inactive),99% (inactive),85.7% (inactive),96.7% (inactive),,
CCN(CC)CCNc1cc(-c2cccc(OC(F)(F)F)c2)nc2ccc(N3CCCC3)cc12,24.3% (inactive) and 3.13% (active) and 13.6% (inactive),10.9% (inactive) and -11.1% (active) and 1.35% (active),86.4% (inactive) and 51.9% (inactive),2.91% (active) and 15.2% (inactive) and 36.9% (inactive),46.2% (inactive) and -36.6% (active) and 15.6% (inactive),-94.4% (active) and 7.18% (active) and 28.2% (inactive),-2.81% (active) and -88% (active) and 7.43% (active),-64.9% (active) and -73.2% (active) and -23.9% (active),-40.9% (active) and -59.6% (active) and -51.7% (active),-9.25% (active) and -32.5% (active) and 11% (inactive),52.2% (inactive) and -30.5% (active) and 4.6% (active),73.5% (inactive) and 59.5% (inactive) and 42.8% (inactive),3.62% (active) and 3.14% (active) and 38.1% (inactive),10.4% (inactive) and -12.9% (active) and 29.7% (inactive),74.5% (inactive) and 19.1% (inactive) and 40.1% (inactive),24.4% (inactive) and 12.9% (inactive) and 27.7% (inactive),,-30.4% (active) and -4.6% (active) and 2.25% (active),71.2% (inactive) and 4.86% (active) and 50.8% (inactive),
CC(C)C(=O)Nc1ccc([N+](=O)[O-])c(C(F)(F)F)c1,94% (inactive) and 100% (inactive),106% (inactive) and 115% (inactive),113% (inactive) and 92% (inactive),96.8% (inactive) and 102% (inactive),98.3% (inactive) and 96.7% (inactive),69.5% (inactive) and 100% (inactive),85.2% (inactive) and 98.4% (inactive),74.9% (inactive) and 80% (inactive),90% (inactive) and 93.2% (inactive),102% (inactive) and 107% (inactive),111% (inactive) and 28.9% (inactive),51.4% (inactive) and 86.1% (inactive),65.3% (inactive) and 88% (inactive),76.1% (inactive) and 71.9% (inactive),94.5% (inactive) and 111% (inactive),98.4% (inactive),69.2% (inactive) and 100% (inactive),75.4% (inactive) and 109% (inactive),84.4% (inactive) and 96% (inactive),76.8% (inactive) and 97.8% (inactive)
N#CC(C#N)=C/C=C/c1cccc([N+](=O)[O-])c1,-6.94% (active) and -31.6% (active),-19.6% (active) and -39.5% (active),68.2% (inactive) and 11.3% (inactive),51.3% (inactive) and 41.4% (inactive),10% (inactive) and -22.7% (active),14.5% (inactive) and 0.0705% (active),8.16% (active) and -10.6% (active),-51.7% (active) and -61.6% (active),-29.1% (active) and -78.9% (active),5.56% (active) and -41.8% (active),20.6% (inactive) and -14.1% (active),45.5% (inactive) and 2.6% (active),-21.7% (active) and -30.1% (active),-16.6% (active) and -82.4% (active),7.02% (active) and -19.4% (active),-22.1% (active) and -59.7% (active),10.6% (inactive) and -24.8% (active),2.18% (active) and 1.1% (active),94.4% (inactive) and 2.43% (active),-1.02% (active) and 3.93% (active)
CCc1c(CC(=O)O)c2cc(C)ccc2n1Cc1ccc(Cl)cc1,99.2% (inactive) and 98.3% (inactive),109% (inactive) and 117% (inactive),84.1% (inactive) and 93.7% (inactive),102% (inactive) and 90.6% (inactive),107% (inactive) and 93.7% (inactive),95% (inactive),93.8% (inactive) and 97.2% (inactive),84.9% (inactive) and 83.8% (inactive),103% (inactive) and 101% (inactive),129% (inactive) and 125% (inactive),103% (inactive) and 90.9% (inactive),98.8% (inactive) and 93.4% (inactive),91.1% (inactive) and 82.4% (inactive),76.6% (inactive) and 73.4% (inactive),99.7% (inactive) and 262% (inactive),93.5% (inactive) and 96.1% (inactive),90% (inactive),97.4% (inactive) and 106% (inactive),114% (inactive) and 108% (inactive),96.9% (inactive) and 152% (inactive)
Cc1ccc(NCSc2ccc(Cl)cc2)cc1,77.1% (inactive) and 90.7% (inactive),79.4% (inactive) and 75.7% (inactive),86% (inactive) and 91.7% (inactive),89.3% (inactive) and 90% (inactive),71.4% (inactive) and 79.1% (inactive),66.8% (inactive) and 62.3% (inactive),86.5% (inactive) and 102% (inactive),82.3% (inactive) and 85% (inactive),88.6% (inactive) and 95.2% (inactive),86.9% (inactive) and 94.3% (inactive),108% (inactive) and 93.6% (inactive),92.7% (inactive) and 77.3% (inactive),46.2% (inactive) and 42.7% (inactive),27% (inactive) and 14.7% (inactive),90.8% (inactive) and 78.2% (inactive),88.4% (inactive) and 99.6% (inactive),59.5% (inactive),17.8% (inactive),,25.1% (inactive) and 47.8% (inactive)
COc1ccc(CCN(C)CCCC(C#N)(c2ccc(OC)c(OC)c2)C(C)C)cc1OC (centres undefined),94% (inactive) and 86.4% (inactive) and 101% (inactive),79.2% (inactive) and 74.7% (inactive) and 93.8% (inactive),65% (inactive) and -24.5% (active) and 86.8% (inactive),107% (inactive) and 101% (inactive) and 105% (inactive),90.4% (inactive) and 95.2% (inactive) and 99.9% (inactive),76.3% (inactive) and 68.4% (inactive) and 95.5% (inactive),94% (inactive) and 99.8% (inactive) and 101% (inactive),106% (inactive) and 97% (inactive) and 101% (inactive),92.3% (inactive) and 95.4% (inactive) and 92.7% (inactive),106% (inactive) and 99.7% (inactive),93.5% (inactive) and 109% (inactive),92.1% (inactive) and 90.3% (inactive) and 98.6% (inactive),92.7% (inactive) and 107% (inactive) and 109% (inactive),63.4% (inactive) and 86.6% (inactive) and 81.2% (inactive),97.1% (inactive) and 127% (inactive) and 95.8% (inactive),93.2% (inactive) and 95.8% (inactive),73% (inactive) and 79.3% (inactive) and 94.5% (inactive),95% (inactive) and 86.2% (inactive) and 97.9% (inactive),,72.9% (inactive) and 83.8% (inactive) and 95.8% (inactive)
COc1ccc(-c2ncnc3c2ncn3C/C=C/CCl)cc1,61% (inactive) and 81.2% (inactive),84.6% (inactive) and 84.3% (inactive),128% (inactive) and 105% (inactive),87.8% (inactive) and 78.5% (inactive),64.2% (inactive) and 77.3% (inactive),83.8% (inactive) and 87% (inactive),85.7% (inactive) and 82.4% (inactive),76.6% (inactive) and 74% (inactive),54.2% (inactive) and 70.1% (inactive),98.4% (inactive) and 98.9% (inactive),68.6% (inactive) and 59.2% (inactive),108% (inactive) and 106% (inactive),83.6% (inactive) and 79.6% (inactive),60.3% (inactive) and 85.8% (inactive),86.3% (inactive) and 95.3% (inactive),59.4% (inactive) and 79.3% (inactive),70.8% (inactive) and 90.8% (inactive),63.2% (inactive) and 56.7% (inactive),68.4% (inactive) and 85.6% (inactive),48.9% (inactive)
